Screen size: about 1,100 compounds; about 860 (78%) were called active. Inconclusive results (about 19%) are left out. Calls follow the shape of the dose curve; as a rule, active = well fitted activation curve with a large enough effect; inconclusive = small, poorly fitted or top-dose-only effect; inactive = flat fitted curve, though single readings scatter. The set was probably picked from earlier hits. The list shows a part of the results.
experiment: qHTS of Nrf2 Activators: Hit Validation in Primary Assay; conditions: Nrf2/ARE reporter cell assay; Potency: activation; series mostly up to 46.1 µM; also: nearly all actives have a fitted effect of over 70% in size
Summary of the method: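 AREc32 cells stably carrying an ARE-driven firefly luciferase, plated overnight, then exposed 24 h at 37 °C to compounds at several concentrations. ARE activation read as luminescence with Steady-Glo after 30 min at room temperature.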
Potency is read from the fitted curve at half-maximal effect.

Potency, active:
O=C(O)c1ccc(-n2ncc(Cl)c(Cl)c2=O)cc1 2.91 µM, Cc1cccc(C)c1OCC(=O)N/N=C/C=C/c1ccco1 0.517 µM, O=C(Nc1ccccc1[N+](=O)[O-])C1COc2ccccc2O1 (stereo unspecified) 4.61 µM, O=C(CSc1ccc(-c2ccco2)nn1)N1CCCCCC1 0.517 µM, O=C(Nc1cccc([N+](=O)[O-])c1)Nc1cccs1 18.4 µM, Clc1ccc(Br)cc1-c1nc(-c2ccncc2)no1 4.61 µM, N/C(=N\OC(=O)c1cc(Cl)ccc1Cl)c1ccncc1 5.17 µM, COC(=O)[C@@]1(Sc2ccc(C)cc2)CC(=O)N(C(=O)/C=C/c2ccccc2)[C@@H]1c1ccccc1 3.66 µM, Cc1csc(NC(=O)/C=C/c2ccco2)n1 4.11 µM, CCOc1cc(C=O)cc(N=Nc2cccc([N+](=O)[O-])c2)c1O 16.4 µM, O=C(NCC1CCCO1)c1ccc([N+](=O)[O-])o1 (stereo unspecified) 23.1 µM, CN1CCN(CCCNC(=O)c2cc3c(=O)n(C)c4ccccc4c3s2)CC1 8.2 µM, COc1ccccc1C=Cc1ccnc2ccccc12 2.06 µM, O=C(Nc1nnc(-c2ccccc2F)s1)Nc1ccccc1F 1.84 µM, Cc1sc2c(c1C)C(=O)NC(c1ccccc1F)N2 (stereo unspecified) 20.6 µM, COc1ccc([N+](=O)[O-])cc1NC(=O)c1ccco1 5.17 µM, Cc1ccc(-c2cc(-c3cccc(F)c3)n[nH]2)c(O)c1 2.59 µM, Cc1ccc(CNC(=O)c2sccc2-n2cccc2)cc1 5.17 µM, Cc1cccn2c(=O)c(C=NCCO)c(NCc3ccco3)nc12 2.59 µM, O=C(N/N=C/C=C/c1ccco1)c1cccc([N+](=O)[O-])c1 0.366 µM, COc1cc(C=C2Cc3ccccc3C2=O)cc(OC)c1OC 9.2 µM, CC(/C=N/Nc1nnc2c(n1)[nH]c1ccccc12)=C\c1ccco1 10.3 µM, CC(C)Cc1cc(-c2ccco2)c(C#N)c(N)n1 1.3 µM, CC(C)N1C/C(=C/c2cccnc2)C(=O)/C(=C/c2cccnc2)C1 3.66 µM, O=c1[nH]ncc(N/N=C\c2cccs2)c1Cl 20.6 µM, O=C(CN1C(=O)S/C(=C\c2ccccc2Cl)C1=O)NC1C=CS(=O)(=O)C1 (stereo unspecified) 18.4 µM
